From PubChem BioAssay (Tox21)
Inconclusive results are not listed. A call without a number means that no potency is given here. The source made the active and inactive calls. Unless noted, calls follow the shape of the dose curve; as a rule, active = well fitted curve in the direction sought with a large enough effect in the repeat runs; inconclusive = weak or mixed curves; inactive = no such curve, though single readings can be large; an effect the other way counts as inactive or inconclusive.

Legend:
[1] = qHTS assay to identify aromatase inhibitors - cell viability counter screen (AID 743084); details: MCF-7 aro ERE viability, CellTiter-Fluor, 24 h; series mostly up to 70.3 µM;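 also: cells stimulated with testosterone during compound exposure; nearly all actives have a fitted effect of over 55% in size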; also: potency is read from the fitted curve at half-maximal effect
[2] = biological target: Aryl hydrocarbon receptor (Homo sapiens) (UniProt P35869); assay: qHTS assay to identify small molecule that activate the aryl hydrocarbon receptor (AhR) signaling pathway (AID 743085); details: HepG2 AhR-luc (HG2L7.5c1), luciferase, 24 h; series mostly up to 70.3 µM; also: nearly all actives have a fitted effect of over 15% in size; also: potency is read from the fitted curve at half-maximal effect;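 as to activation: HG2L7.5c1 human HepG2 liver cells with stably integrated DRE-driven firefly reporter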
Procedure, shortened: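 Reporter assay in engineered HepG2 line HG2L7.5c1, whose plasmid carries twenty dioxin responsive elements upstream of firefly luciferase. Treatment lasted 24 h at 37C; ONE-Glo luminescence gauged induction.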

[3] = qHTS assay to identify small molecule that activate the aryl hydrocarbon receptor (AhR) signaling pathway - cell viability counter screen (AID 743086); details: HepG2-AhR-luc viability, CellTiter-Fluor, 24 h; series mostly up to 70.3 µM; also: nearly all actives have a fitted effect of over 45% in size; also: potency is read from the fitted curve at half-maximal effect
Procedure, shortened: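 HepG2-AhR-luc (HG2L7.5c1) cells, 4000/well, were preincubated 5 h at 37C, exposed to compound in qHTS format for 24 hr at 37C, then given CellTiter-Fluor for 30 min; viability was read as fluorescence in the reporter wells.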

[4] = qHTS assay to identify small molecule antagonists of the peroxisome proliferator-activated receptor gamma (PPARg) signaling pathway - cell viability counter screen (AID 743194); details: PPARg-bla HEK293H viability, CellTiter-Glo luminescence, 17 h; Potency: co-treated with 50 nM rosiglitazone unless noted; series mostly up to 62.6 µM; also: nearly all actives have a fitted effect of over 55% in size; also: potency is read from the fitted curve at half-maximal effect
Procedure, shortened: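 PPARg-UAS-bla HEK293H cells were plated, rested 5 h at 37 C, then treated with compounds plus rosiglitazone (50 nM final) for 17 h at 37 C; viability was then read by CellTiter-Glo luminescence after 30 min at room temperature.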

[5] = qHTS assay for small molecule agonists of the antioxidant response element (ARE) signaling pathway - cell viability counter screen (AID 743203; calls by dose curve; also: nearly all actives have a fitted effect of over 55% in size; also: potency is read from the fitted curve at half-maximal effect); details: ARE-bla HepG2 viability, CellTiter-Glo luminescence, 16 h; series mostly up to 73.3 µM
Procedure, shortened: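 Measured in the same wells as the beta-lactamase ARE reporter, this read-out is CellTiter-Glo luminescence from HepG2 ARE-bla cells given compounds for 16 hrs.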

[6] = qHTS assay for small molecule activators of the heat shock response signaling pathway - cell viability counter screen (AID 743209); details: HSE-bla HeLa viability, CellTiter-Glo luminescence, 5 h; series mostly up to 62.6 µM; also: nearly all actives have a fitted effect of over 50% in size; also: potency is read from the fitted curve at half-maximal effect
Procedure, shortened: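 Same-well multiplex: after 2.5 h room-temperature incubation with LiveBLAzer B/G substrate and fluorescence reading, CellTiter-Glo reagent was added to HSE-bla HeLa cells that had received compound for 5 h at 37 C; luminescence read after 30 min.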

[7] = qHTS assay for small molecule agonists of the antioxidant response element (ARE) signaling pathway (AID 743202; active = well fitted activation curve with a large enough effect in the signal ratio in the repeat runs, not every such curve was filed as active; the % refers to the signal ratio; also: potency is read from the fitted curve at half-maximal effect); details: HepG2 ARE-bla reporter, beta-lactamase FRET, 16 h; series mostly up to 73.3 µM
Procedure, shortened: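 Steps: seed ARE-bla HepG2 cells (2,000/well); incubate 5 h at 37 C; add compounds by pin tool; incubate 16 h at 37 C; add FRET substrate; read fluorescence after 2 h at RT.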

[8] = qHTS assay for small molecule activators of the heat shock response signaling pathway (AID 743210; active = well fitted activation curve with a large enough effect in the signal ratio in the repeat runs, with a control signal flat, not every such curve was filed as active; the % refers to the signal ratio;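 also: HeLa cells with beta-lactamase reporter driven by heat shock elements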); details: HeLa HSE-bla reporter, beta-lactamase ratio, 5 h; series mostly up to 62.6 µM
Procedure, shortened: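 Activation of heat shock element-controlled beta-lactamase expression is measured in HeLa cells by LiveBLAzer FRET fluorescence, with compound exposure lasting 5 h at 37 C and substrate loading 2.5 h at room temperature.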

[9] = biological target: Peroxisome proliferator-activated receptor gamma (Homo sapiens) (UniProt P37231); assay: qHTS assay to identify small molecule antagonists of the peroxisome proliferator-activated receptor gamma (PPARg) signaling pathway (AID 743191; calls by dose curve; also: nearly all actives have a fitted effect of over 30% in size; also: potency is read from the fitted curve at half-maximal effect); details: HEK293H PPARg-UAS-bla, beta-lactamase ratio, antagonist, 17 h; series mostly up to 62.6 µM
Procedure, shortened: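 GeneBLAzer PPARg UAS-bla HEK293H cells carrying a UAS-driven beta-lactamase reporter were plated at 3000 cells/well, preincubated 5 h at 37C, then given compound for 17 h at 37C; LiveBLAzer B/G FRET substrate was read after 1 h at room temperature.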

Aryl hydrocarbon receptor (Homo sapiens), sequence (P35869 whole entry, looked up): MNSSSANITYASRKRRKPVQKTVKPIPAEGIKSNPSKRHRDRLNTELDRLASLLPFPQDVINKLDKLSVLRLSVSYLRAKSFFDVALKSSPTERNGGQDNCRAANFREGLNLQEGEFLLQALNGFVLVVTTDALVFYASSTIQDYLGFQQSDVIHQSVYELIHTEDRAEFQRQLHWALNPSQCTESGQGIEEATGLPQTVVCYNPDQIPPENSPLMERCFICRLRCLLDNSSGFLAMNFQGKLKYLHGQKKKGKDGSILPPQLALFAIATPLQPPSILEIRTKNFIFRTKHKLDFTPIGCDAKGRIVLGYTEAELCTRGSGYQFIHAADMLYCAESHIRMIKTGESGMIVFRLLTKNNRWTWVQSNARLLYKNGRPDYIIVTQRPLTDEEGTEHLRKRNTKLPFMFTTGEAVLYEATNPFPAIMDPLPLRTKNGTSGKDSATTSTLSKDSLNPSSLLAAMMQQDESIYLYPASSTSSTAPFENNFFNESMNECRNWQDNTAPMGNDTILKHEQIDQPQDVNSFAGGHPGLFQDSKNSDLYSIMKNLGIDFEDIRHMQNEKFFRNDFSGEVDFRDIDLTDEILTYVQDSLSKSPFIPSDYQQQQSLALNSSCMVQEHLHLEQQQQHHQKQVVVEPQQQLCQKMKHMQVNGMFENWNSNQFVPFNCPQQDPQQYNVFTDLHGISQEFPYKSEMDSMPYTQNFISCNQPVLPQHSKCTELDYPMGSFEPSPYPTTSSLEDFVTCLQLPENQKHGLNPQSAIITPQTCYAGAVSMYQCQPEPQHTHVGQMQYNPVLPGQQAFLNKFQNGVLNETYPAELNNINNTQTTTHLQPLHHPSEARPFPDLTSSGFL
Peroxisome proliferator-activated receptor gamma (Homo sapiens), sequence (P37231 whole entry, looked up): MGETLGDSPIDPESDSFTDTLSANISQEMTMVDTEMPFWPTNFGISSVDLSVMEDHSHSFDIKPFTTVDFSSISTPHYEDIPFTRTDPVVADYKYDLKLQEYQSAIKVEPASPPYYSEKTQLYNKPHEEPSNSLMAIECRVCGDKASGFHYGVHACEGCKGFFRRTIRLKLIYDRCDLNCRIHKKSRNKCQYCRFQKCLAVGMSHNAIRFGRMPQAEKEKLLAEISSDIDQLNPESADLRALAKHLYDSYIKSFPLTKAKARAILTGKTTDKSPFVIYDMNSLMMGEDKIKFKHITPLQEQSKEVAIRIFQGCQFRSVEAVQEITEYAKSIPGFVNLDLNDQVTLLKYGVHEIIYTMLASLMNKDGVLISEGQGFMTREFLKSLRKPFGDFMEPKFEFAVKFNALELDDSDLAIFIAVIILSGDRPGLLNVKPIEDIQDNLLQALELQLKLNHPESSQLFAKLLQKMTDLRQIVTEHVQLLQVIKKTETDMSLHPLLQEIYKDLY

| Compound | Potency [1] | Potency [2] | Potency [3] | Potency [4] | Potency [5] | Potency [6] | Potency [7] | Potency [8] | Potency [9] |
| --- | --- | --- | --- | --- | --- | --- | --- | --- | --- |
| CCN1CCC2(CC1)COc1cc3c(cc12)N(C(=O)c1ccc(-c2ccc(-c4nnc(C)o4)cc2C)cc1)CC3 | 39.9 µM (active) | inactive | 28.3 µM (active) | 7.16 µM (active) | 7.1 µM (active) | 45.2 µM (active) |  |  |  |
| CCOP(=S)(OCC)SC(CCl)N1C(=O)c2ccccc2C1=O (stereo not drawn) | inactive | inactive | inactive |  |  | inactive | 9.69 µM (active) |  |  |
| CC(=O)[O-].CC(=O)[O-].[Co+2] | inactive | inactive | inactive | inactive | inactive | inactive |  |  |  |
| CSC1=N[C@@](C)(c2ccccc2)C(=O)N1Nc1ccccc1 | inactive | inactive | inactive |  | inactive | inactive |  | inactive |  |
| COP(=O)(OC)Oc1ccc([N+](=O)[O-])cc1 | inactive | inactive | inactive |  | inactive | inactive |  |  | 17.4 µM (active) |
| Brc1cccc(-c2ccccc2)c1 | inactive | inactive | inactive | inactive | inactive | inactive | inactive | inactive |  |
| CC(O)C(=O)[O][Hg][c]1ccccc1 (stereo not drawn) | 1.09 µM (active) | inactive | 4.86 µM (active) | 0.436 µM (active) | 0.686 µM (active) | 1.95 µM (active) |  |  |  |
| CN | inactive | inactive | inactive | inactive | inactive | inactive |  | inactive |  |
| [Cl][Hg][c]1ccccc1 | 1.93 µM (active) | inactive | 5.45 µM (active) | 0.776 µM (active) | 1.72 µM (active) | 3.09 µM (active) |  |  |  |
| O.O.O.O.O.O.O.O=S(=O)([O-])[O-].[Co+2] | inactive | inactive | inactive |  | inactive | inactive |  |  |  |
| Clc1ccc(C2(Cn3cncn3)OCCO2)c(Cl)c1 | inactive | inactive | inactive | inactive | inactive | inactive |  | inactive |  |
| NC(=O)C(Cl)Cl | inactive | inactive | inactive |  | inactive | inactive | inactive | inactive | inactive |
| O=[N+]([O-])c1cc(C(F)(F)F)c(Cl)c([N+](=O)[O-])c1Nc1ncc(C(F)(F)F)cc1Cl | 21.7 µM (active) | 77 µM (active) | 13.7 µM (active) | 1.1 µM (active) | 7.7 µM (active) | 6.16 µM (active) |  |  |  |
| O=C(N[C@@H]1N=C(c2ccccc2F)c2cccc3c2N(CC3)C1=O)c1cc2ccccc2[nH]1 | inactive | 0.0668 µM (active) | inactive | inactive | inactive | inactive |  |  |  |
| CCO/N=C(\CC)C1=C(O)CC(c2c(C)cc(C)cc2C)CC1=O (stereo not drawn) | inactive | inactive | inactive |  | inactive |  |  | inactive |  |
| CC(C)[C@@H](Nc1ccc(C(F)(F)F)cc1Cl)C(=O)OC(C#N)c1cccc(Oc2ccccc2)c1 (stereo partly drawn) | inactive | inactive | inactive | inactive | inactive | inactive |  |  |  |
| C1=CCC=C1 | inactive |  | inactive | inactive | inactive | inactive | inactive |  |  |
| O=S(=O)(NS(=O)(=O)C(F)(F)F)C(F)(F)F | inactive |  |  | inactive | inactive | inactive |  |  |  |
| CCCCn1cc[n+](C)c1.[Cl][Fe-]([Cl])([Cl])[Cl] | inactive |  | inactive |  | inactive | inactive |  |  |  |
